Growth inhibition data for 36 compounds are collected here from PubChem BioAssay (NCI).

The structures appear in SMILES notation. Compounds without any hit were thinned out: in the full panel of roughly 79,000, 15% have a hit. A number with no mark means an inactive call. The source made the active and inactive calls. Cut-off read from the data, not from the text of the source: active = growth inhibition above about 70%; inactive = the rest.

Assay [1] can be described thus: NCI Yeast Anticancer Drug Screen. Data for the mec2-1 strain (AID 157). The conditions noted are these: S. cerevisiae mec2-1 strain, at 50.0 µM, active compounds read high. The method, boiled down: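 Growth inhibition is read against vehicle-treated controls after compound exposure of the mec2-1 yeast strain, which is defective in DNA damage repair or cell cycle control.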

Assay [2] in a line: NCI Yeast Anticancer Drug Screen. Data for the sgs1 mgt1 strain (AID 161).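 Note: 0% = growth of cultures given vehicle only.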 The conditions noted are these: S. cerevisiae sgs1 mgt1 strain, at 50.0 µM, active compounds read high. The method in brief:
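Growth of a repair-deficient yeast mutant was monitored after compound treatment and expressed as inhibition relative to vehicle-treated cultures.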

Assay [3] can be described thus: NCI Yeast Anticancer Drug Screen. Data for the cln2 rad14 strain (AID 165).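 Note: 0% = growth equal to vehicle treated cultures.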 As to conditions: S. cerevisiae cln2 rad14 strain, at 50.0 µM, active compounds read high. The method in brief: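 Growth inhibition, relative to vehicle-treated controls, is the read-out. The test organism is a yeast strain with defined genetic alterations, cln2 rad14.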
Assay [4] can be described thus: NCI Yeast Anticancer Drug Screen. Data for the bub3 strain (AID 167). The conditions noted are these: S. cerevisiae bub3 mutant strain, at 50.0 µM, active compounds read high. The method in brief:
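Compounds were applied to a genetically altered yeast strain carrying a cell-cycle control defect. Growth inhibition was scored against vehicle-treated controls.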

A short description of assay [5]: NCI Yeast Anticancer Drug Screen. Data for the mlh1 rad18 strain (AID 175). As to conditions: S. cerevisiae mlh1 rad18 strain growth inhibition; at 50.0 µM; active compounds read high. The method in brief:
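Cells of a genetically altered yeast strain, deficient in DNA damage repair, were treated with compound. Their growth was then compared with that of vehicle-treated cultures to give inhibition.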

Take `CN(C)CC(=O)N1CCc2c([nH]c3ccccc23)C1c1cccnc1` (stereo not given): the growth inhibition is -10.2% in assay [1]; 3.6% in assay [2]; -3.1% in assay [3]; -15.3% in assay [4]; -16.9% in assay [5].
Taken in the same sequence, the figures for `CC(=O)Nc1ccc2oc(=O)ccc2c1` were -12.7%, -15.4%, -0.5%, -4.2% and -11.1%.
Taken in the same sequence, the figures for `COC(=O)C(=O)C(C(=O)C(=O)Nc1cc(C)ccc1C)c1nc2ccccc2[nH]c1=O` (stereo not given) were -11.9%, 14.4%, 21.1%, -13.7% and 9.4%.
Taken in the same sequence, the figures for `Nc1cccc(Br)n1` were -4.9%, 0.45%, -51.7%, 7.1% and 4.9%.
With `C=C(CCCCCCCCC)CC(=O)SCCNC(=O)CCNC(=O)C(O)C(C)(C)COP(=O)(O)OP(=O)(O)OCC1OC(n2cnc3c(N)ncnc32)C(O)C1OP(=O)(O)O` (stereo not given), the growth inhibition is -14.8% in assay [1]; 0.55% in assay [2]; -17% in assay [3]; -19.6% in assay [4]; 0.4% in assay [5].
With `COc1cc(-c2c(C)oc(C)c2C(C)=O)ccc1OCc1ccccc1`, the growth inhibition is -1.95% in assay [1]; -9.1% in assay [2]; 11.8% in assay [3]; 14.8% in assay [4]; 14.4% in assay [5].
Take `COC(=O)c1nsc(OC)c1Cl`: the growth inhibition in assay [1] is -11.5%; in assay [2], 15.8%; in assay [3], 8.7%; in assay [4] it was 23.6%; in assay [5], 50.4%.
Taken in the same sequence, the figures for `COC1(C)CNc2ccccc2C(=O)N1` (stereo not given) were -7.4%, 22.9%, 19.1%, 23.1% and 6.55%.
For `CCOC(=O)c1cn(Cc2ccccc2)c(=O)n1Cc1ccccc1`, in that order: 23.3%, 23.5%, -2.4%, 42.5% and 56.1%.
As to `O=c1c2cccnc2[nH]c2ccc3[nH]ncc3c12`, the growth inhibition in assay [1] is -25.9%; in assay [2] it was -13.4%; in assay [3] it was 26.4%; in assay [4], -30.9%; in assay [5], 15.6%.
For `N#CC(NCCCNC(C#N)c1ccccc1)c1ccccc1` (stereo not given), in that order: 5.05%, -4.6%, -23.7%, -3.9% and -18.4%.
As to `COC(=O)/C(=C\c1ccc(N(CCC#N)CCC#N)cc1)NC(=O)c1cc([N+](=O)[O-])ccc1Cl`, the growth inhibition was -3.65% in assay [1]; -16.1% in assay [2]; 5.65% in assay [3]; -21.6% in assay [4]; -3.4% in assay [5].
For `C[N+](C)(CCNCC(N)=O)CC(N)=O`, in that order: -4.2%, -19.1%, -9.95%, 5.15% and -1.5%.
Taken in the same sequence, the figures for `CNC(=S)N/N=C(C)\C=N/Nc1ccc(Br)cc1` were 14.1%, 34.7%, -18.9%, 21.2% and 25.9%.
For `COc1cc2c(cc1OC)C1c3cc(OC)c(OC)cc3CC(=O)N1CC2` (stereo not given), in that order: 7.1%, 38.5%, 19.3%, 24.5% and 37.6%.
`CCOC(=O)CCCCCCCCC(=O)Nc1ccc(-n2[nH]c(=O)cc2C)cc1`: the growth inhibition in assay [1] is -31%; in assay [2] it was -27.6%; in assay [3], 6.95%; in assay [4], -4.1%; in assay [5] it was -3.3%.
For `COc1cc(Cc2cc(OC)c(OC)c(OC)c2)ccc1O`, in that order: -8.5%, -8.5%, -2.6%, 19.1% and 9.5%.
For `O=C(Nc1cc(Cl)c(Cl)cc1Cl)Nc1cc(Cl)ccc1Oc1ccc(Cl)cc1S(=O)(=O)O`, in that order: 99.3% (active), 99.2% (active), 98.5% (active), 98.8% (active) and 98.7% (active).
For the compound `OCC1OC(n2ncc3c(Nc4ccccc4)ncnc32)C(O)C1O` (stereo not given), the growth inhibition is 18.3% in assay [1]; 6.75% in assay [2]; -5.7% in assay [3]; 6.9% in assay [4]; 17.9% in assay [5].
On to `CC12CCCC(C(=O)O)(C1)[C@H](C(C)(C)C(=O)O)CC2` (stereo not given in full), for which the growth inhibition in assay [1] is -40.9%; in assay [2], -15.7%; in assay [3] it was 8.75%; in assay [4] it was -4.2%; in assay [5] it was -10.8%.
For `CCOC(=O)Nc1ccc([N+](=O)[O-])c2c1C(=O)c1ccccc1-2`, in that order: 2.9%, -8.6%, -10.7%, -21.6% and -19.5%.
`COc1ccc(-c2cc(-c3ccccc3)n(C3OC(COC(C)=O)C(OC(C)=O)C(OC(C)=O)C3OC(C)=O)c(=S)c2C#N)cc1` (stereo not given): the growth inhibition in assay [1] is -11.8%; in assay [2], -8.6%; in assay [3] it was -25.4%; in assay [4], 26.5%; in assay [5], -5.2%.
Taken in the same sequence, the figures for `O=C1C(Cl)C(c2cccc(O)c2)N1n1cnc2ccccc2c1=O` (stereo not given) were -4.15%, -7.5%, -8%, -19.4% and -0.95%.
For `CC1OC2CC(O)C1(O)C1=C2C(O)=C(C(N)=O)C(=N)C1=O` (stereo not given), in that order: -15.6%, 19.4%, 6.8%, 5.35% and -21.4%.
Taken in the same sequence, the figures for `Cc1cc(Cl)ccc1OC(=O)NC1CCCCC1` were 24.4%, -2.35%, -13.5%, 30.4% and 30.4%.
With `CCOC(=O)c1ccc(NCc2ccc3oc(=O)c(-c4ccccc4)nc3c2)cc1`, the growth inhibition is -16.6% in assay [1]; -12.8% in assay [2]; 22.2% in assay [3]; -17.7% in assay [4]; -17.4% in assay [5].
For `ClC1(c2ccccc2)c2ccccc2C(Cl)(c2ccccc2)c2ccccc21` (stereo not given), the growth inhibition in assay [1] was 0.1%; in assay [2], -6.7%; in assay [3], -3.8%; in assay [4] it was 12.2%; in assay [5], 27.9%.
For `O=C(Cc1ccccc1)Nc1ccc(Br)cc1`, in that order: 15.8%, 15.5%, -16.1%, 13.7% and 8.55%.
Consider `CCCCC1(CC)COC2(CCCC2)OC1`, for which the growth inhibition is 2.25% in assay [1]; -11.6% in assay [2]; 3.2% in assay [3]; -9.7% in assay [4]; 12.4% in assay [5].
On to `CCCC(=O)Nc1ccccc1OC`, for which the growth inhibition was 12.7% in assay [1]; 9.2% in assay [2]; 11.9% in assay [3]; 24.4% in assay [4]; -0.75% in assay [5].
Turning to `C/C(NN(C)C)=C(\C#N)C(=O)/C=C/c1cccs1`, the growth inhibition in assay [1] is 1.75%; in assay [2] it was 38.5%; in assay [3], 25.9%; in assay [4], 18.1%; in assay [5] it was 18.8%.
In the case of `CCCCCCC(C)CC1=C(O)c2ccccc2C(=O)C1=O` (stereo not given), the growth inhibition in assay [1] was 7.55%; in assay [2], -1.9%; in assay [3], -38.4%; in assay [4], 13.6%; in assay [5], 5.25%.
Taken in the same sequence, the figures for `CCCOC(=O)CC(=O)OCC` were 17.2%, -4.95%, -11.8%, -7.15% and -17.4%.
As for `CCOc1ccc(N(O)C(C)=O)cc1`, the growth inhibition in assay [1] was -10.4%; in assay [2], 3%; in assay [3] it was -43.4%; in assay [4], -8.75%; in assay [5], 0%.
Taken in the same sequence, the figures for `C1=C(c2ccccc2)CCCC1` were 3.55%, 4.2%, 14.4%, -9.4% and 4.45%.
Taken in the same sequence, the figures for `O=S(=O)(O)c1ccc2cc(O)ccc2c1` were 14.6%, 13.8%, 14.5%, 20.8% and 28.4%.
